Legend:
[1] = target: Death-associated protein kinase 1 (Homo sapiens) (UniProt P53355); conditions: at 1 µM;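 note: each value is a mean inhibition figure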
[2] = target: T1, Serine/threonine-protein kinase DCLK2 (Homo sapiens) (UniProt Q8N568); conditions: at 0.1 µM
T1 sequence (whole entry): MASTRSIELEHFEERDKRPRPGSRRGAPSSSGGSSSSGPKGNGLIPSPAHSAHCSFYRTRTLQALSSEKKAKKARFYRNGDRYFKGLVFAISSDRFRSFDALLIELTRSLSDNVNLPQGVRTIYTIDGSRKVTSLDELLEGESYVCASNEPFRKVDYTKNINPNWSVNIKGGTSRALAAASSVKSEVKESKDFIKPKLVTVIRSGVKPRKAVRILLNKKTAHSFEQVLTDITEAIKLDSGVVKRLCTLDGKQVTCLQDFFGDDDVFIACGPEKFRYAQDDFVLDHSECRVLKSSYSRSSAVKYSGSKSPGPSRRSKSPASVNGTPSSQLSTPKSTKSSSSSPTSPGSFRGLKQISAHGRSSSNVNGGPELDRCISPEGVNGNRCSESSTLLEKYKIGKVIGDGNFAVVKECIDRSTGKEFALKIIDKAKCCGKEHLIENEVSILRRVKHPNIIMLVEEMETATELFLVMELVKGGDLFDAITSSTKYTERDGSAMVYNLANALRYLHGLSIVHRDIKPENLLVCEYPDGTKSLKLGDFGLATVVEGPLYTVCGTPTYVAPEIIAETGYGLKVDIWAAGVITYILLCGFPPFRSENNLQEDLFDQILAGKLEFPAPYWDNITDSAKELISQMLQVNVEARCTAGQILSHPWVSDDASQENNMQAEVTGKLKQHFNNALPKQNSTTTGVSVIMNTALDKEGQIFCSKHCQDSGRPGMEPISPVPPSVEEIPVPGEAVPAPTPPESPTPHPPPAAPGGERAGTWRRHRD

[3] = target: T1, Serine/threonine-protein kinase DCLK2 (Homo sapiens); conditions: at 1 µM
[4] = target: MAP kinase-activated protein kinase 2 (Homo sapiens) (UniProt P49137); conditions: at 0.1 µM
Chain of MAP kinase-activated protein kinase 2 (Homo sapiens) (P49137 whole entry, looked up): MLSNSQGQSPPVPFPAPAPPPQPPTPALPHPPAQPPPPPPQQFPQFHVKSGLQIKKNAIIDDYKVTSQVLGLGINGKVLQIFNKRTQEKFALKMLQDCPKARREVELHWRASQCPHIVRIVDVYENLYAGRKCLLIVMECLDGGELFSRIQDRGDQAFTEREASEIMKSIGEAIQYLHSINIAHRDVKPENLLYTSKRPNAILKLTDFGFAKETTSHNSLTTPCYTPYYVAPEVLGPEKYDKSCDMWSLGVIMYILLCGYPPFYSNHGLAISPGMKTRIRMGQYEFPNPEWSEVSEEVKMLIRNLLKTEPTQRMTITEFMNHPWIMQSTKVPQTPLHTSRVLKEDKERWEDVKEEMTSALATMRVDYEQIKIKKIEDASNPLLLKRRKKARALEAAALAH

[5] = target: MAP kinase-activated protein kinase 2 (Homo sapiens) (UniProt P49137); conditions: at 1 µM
[6] = target: MAP kinase-activated protein kinase 3 (Homo sapiens) (UniProt Q16644); conditions: at 0.1 µM
Chain of MAP kinase-activated protein kinase 3 (Homo sapiens) (Q16644 whole entry, looked up): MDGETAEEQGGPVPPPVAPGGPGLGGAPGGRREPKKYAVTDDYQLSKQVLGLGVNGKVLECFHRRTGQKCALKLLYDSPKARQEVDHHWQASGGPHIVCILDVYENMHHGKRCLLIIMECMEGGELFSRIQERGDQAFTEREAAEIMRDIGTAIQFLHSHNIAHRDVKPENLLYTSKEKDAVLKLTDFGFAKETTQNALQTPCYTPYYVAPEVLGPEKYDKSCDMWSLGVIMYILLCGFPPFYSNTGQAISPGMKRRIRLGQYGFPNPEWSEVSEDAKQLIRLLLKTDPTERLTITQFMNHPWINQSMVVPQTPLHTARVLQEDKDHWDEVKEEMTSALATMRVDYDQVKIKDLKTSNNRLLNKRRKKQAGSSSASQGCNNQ

[7] = target: MAP kinase-activated protein kinase 3 (Homo sapiens) (UniProt Q16644); conditions: at 1 µM
[8] = target: Serine/threonine-protein kinase MARK1 (Homo sapiens) (UniProt Q9P0L2); conditions: at 0.1 µM
Chain of Serine/threonine-protein kinase MARK1 (Homo sapiens) (Q9P0L2 whole entry, looked up): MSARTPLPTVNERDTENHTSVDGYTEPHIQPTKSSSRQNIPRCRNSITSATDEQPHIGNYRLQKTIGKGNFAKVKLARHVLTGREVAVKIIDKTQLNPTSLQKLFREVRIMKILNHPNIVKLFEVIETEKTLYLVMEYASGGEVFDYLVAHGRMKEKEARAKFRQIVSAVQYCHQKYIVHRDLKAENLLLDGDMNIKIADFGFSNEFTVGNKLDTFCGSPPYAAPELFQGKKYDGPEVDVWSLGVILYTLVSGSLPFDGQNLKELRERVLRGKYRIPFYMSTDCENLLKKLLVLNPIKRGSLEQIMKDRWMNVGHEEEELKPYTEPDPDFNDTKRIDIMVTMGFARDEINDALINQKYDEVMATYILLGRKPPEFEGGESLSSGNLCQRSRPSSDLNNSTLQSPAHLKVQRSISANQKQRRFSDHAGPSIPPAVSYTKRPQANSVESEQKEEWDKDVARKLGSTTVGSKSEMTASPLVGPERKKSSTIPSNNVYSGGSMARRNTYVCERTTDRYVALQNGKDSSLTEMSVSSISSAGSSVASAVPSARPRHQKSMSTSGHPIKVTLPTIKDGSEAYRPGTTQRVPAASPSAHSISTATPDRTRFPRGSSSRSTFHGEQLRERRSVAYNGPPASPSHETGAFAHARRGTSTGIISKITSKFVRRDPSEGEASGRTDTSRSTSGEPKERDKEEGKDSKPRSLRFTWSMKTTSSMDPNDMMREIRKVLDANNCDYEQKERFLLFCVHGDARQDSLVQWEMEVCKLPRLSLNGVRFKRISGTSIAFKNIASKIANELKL

[9] = target: Serine/threonine-protein kinase MARK1 (Homo sapiens) (UniProt Q9P0L2); conditions: at 1 µM
[10] = target: MAP/microtubule affinity-regulating kinase 3 (Homo sapiens) (UniProt P27448); conditions: at 0.1 µM
Chain of MAP/microtubule affinity-regulating kinase 3 (Homo sapiens) (P27448 whole entry, looked up): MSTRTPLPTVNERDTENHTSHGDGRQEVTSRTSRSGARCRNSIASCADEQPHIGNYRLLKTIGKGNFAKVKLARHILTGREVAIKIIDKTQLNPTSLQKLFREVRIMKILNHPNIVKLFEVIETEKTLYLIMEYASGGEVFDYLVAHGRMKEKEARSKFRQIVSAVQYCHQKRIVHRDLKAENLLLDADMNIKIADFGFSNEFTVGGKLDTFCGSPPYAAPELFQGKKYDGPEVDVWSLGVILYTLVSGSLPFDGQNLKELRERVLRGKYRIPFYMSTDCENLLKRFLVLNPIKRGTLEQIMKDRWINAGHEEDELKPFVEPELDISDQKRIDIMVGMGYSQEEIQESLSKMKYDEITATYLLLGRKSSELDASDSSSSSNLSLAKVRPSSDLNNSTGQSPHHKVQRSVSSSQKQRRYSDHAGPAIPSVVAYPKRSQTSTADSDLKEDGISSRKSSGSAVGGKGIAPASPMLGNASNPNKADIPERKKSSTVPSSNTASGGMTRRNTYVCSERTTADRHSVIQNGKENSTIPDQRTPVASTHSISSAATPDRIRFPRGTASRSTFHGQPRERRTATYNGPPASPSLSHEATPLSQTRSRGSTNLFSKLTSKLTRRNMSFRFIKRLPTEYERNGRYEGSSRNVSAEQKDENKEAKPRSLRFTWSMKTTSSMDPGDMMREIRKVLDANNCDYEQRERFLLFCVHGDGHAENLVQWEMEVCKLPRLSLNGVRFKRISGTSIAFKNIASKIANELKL

[11] = target: MAP/microtubule affinity-regulating kinase 3 (Homo sapiens) (UniProt P27448); conditions: at 1 µM
[12] = target: T2, MAP/microtubule affinity-regulating kinase 4 (Homo sapiens) (UniProt Q96L34); conditions: at 0.1 µM
T2 sequence (whole entry): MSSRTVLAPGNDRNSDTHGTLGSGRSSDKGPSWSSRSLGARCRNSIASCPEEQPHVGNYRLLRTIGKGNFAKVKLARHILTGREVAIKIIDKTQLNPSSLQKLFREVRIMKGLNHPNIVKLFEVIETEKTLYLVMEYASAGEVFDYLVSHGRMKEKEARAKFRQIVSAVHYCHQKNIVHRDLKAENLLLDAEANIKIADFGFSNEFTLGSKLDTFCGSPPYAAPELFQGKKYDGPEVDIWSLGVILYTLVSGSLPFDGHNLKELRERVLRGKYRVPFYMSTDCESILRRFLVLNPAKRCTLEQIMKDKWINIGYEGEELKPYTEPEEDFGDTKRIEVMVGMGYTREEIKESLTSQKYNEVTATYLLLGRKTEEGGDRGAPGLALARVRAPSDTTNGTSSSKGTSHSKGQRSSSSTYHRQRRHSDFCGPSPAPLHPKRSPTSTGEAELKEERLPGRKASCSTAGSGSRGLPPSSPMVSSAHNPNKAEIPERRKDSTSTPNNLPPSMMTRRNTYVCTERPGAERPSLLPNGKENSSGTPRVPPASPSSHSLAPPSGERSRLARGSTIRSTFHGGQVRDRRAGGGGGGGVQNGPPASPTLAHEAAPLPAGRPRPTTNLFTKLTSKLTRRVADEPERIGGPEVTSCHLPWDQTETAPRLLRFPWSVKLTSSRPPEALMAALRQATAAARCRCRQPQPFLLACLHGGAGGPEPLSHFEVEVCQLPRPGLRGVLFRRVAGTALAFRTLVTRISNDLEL

[13] = target: T2, MAP/microtubule affinity-regulating kinase 4 (Homo sapiens); conditions: at 1 µM
[14] = target: Maternal embryonic leucine zipper kinase (Homo sapiens) (UniProt Q14680); conditions: at 0.1 µM
Chain of Maternal embryonic leucine zipper kinase (Homo sapiens) (Q14680 whole entry, looked up): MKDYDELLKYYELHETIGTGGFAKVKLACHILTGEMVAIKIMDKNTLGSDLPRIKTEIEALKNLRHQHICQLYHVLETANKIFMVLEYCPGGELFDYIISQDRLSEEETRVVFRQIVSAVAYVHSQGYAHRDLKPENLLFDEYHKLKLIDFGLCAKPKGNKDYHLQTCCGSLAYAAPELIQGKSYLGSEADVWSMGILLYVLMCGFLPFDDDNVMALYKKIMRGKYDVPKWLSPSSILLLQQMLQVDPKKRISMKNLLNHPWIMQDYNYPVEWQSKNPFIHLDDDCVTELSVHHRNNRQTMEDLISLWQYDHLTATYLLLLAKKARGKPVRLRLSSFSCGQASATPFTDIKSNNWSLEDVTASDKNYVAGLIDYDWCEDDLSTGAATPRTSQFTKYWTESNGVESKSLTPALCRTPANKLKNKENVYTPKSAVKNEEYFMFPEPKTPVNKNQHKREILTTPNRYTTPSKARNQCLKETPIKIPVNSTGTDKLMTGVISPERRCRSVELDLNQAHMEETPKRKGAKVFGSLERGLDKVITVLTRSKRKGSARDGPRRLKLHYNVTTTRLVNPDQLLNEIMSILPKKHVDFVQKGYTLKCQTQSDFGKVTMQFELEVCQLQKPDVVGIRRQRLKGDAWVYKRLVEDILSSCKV

[15] = target: Maternal embryonic leucine zipper kinase (Homo sapiens) (UniProt Q14680); conditions: at 1 µM
[16] = target: MAP kinase-interacting serine/threonine-protein kinase 1 (Homo sapiens) (UniProt Q9BUB5); conditions: at 0.1 µM
[17] = target: MAP kinase-interacting serine/threonine-protein kinase 1 (Homo sapiens) (UniProt Q9BUB5); conditions: at 1 µM
[18] = target: MAP kinase-interacting serine/threonine-protein kinase 2 (Homo sapiens) (UniProt Q9HBH9); conditions: at 0.1 µM
Chain of MAP kinase-interacting serine/threonine-protein kinase 2 (Homo sapiens) (Q9HBH9 whole entry, looked up): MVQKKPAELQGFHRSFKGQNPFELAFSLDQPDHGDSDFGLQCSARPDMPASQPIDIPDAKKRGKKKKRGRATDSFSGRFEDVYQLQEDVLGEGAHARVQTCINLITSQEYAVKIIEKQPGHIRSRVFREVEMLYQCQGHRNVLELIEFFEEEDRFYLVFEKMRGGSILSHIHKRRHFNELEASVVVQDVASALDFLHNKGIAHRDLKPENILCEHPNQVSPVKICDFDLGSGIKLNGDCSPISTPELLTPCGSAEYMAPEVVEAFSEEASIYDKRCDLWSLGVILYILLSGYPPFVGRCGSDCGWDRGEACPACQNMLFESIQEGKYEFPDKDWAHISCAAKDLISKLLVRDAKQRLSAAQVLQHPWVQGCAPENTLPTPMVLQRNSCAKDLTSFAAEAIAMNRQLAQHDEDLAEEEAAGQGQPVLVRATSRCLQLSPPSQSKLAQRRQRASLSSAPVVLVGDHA

[19] = target: MAP kinase-interacting serine/threonine-protein kinase 2 (Homo sapiens) (UniProt Q9HBH9); conditions: at 1 µM
[20] = target: Serine/threonine-protein kinase MARK2 (Homo sapiens) (UniProt Q7KZI7); conditions: at 0.1 µM;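 note: mean percent inhibition of PAR-1Balpha kinase activity, reported from the GSK PKIS screen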

Chain of Death-associated protein kinase 1 (Homo sapiens) (P53355 whole entry, looked up): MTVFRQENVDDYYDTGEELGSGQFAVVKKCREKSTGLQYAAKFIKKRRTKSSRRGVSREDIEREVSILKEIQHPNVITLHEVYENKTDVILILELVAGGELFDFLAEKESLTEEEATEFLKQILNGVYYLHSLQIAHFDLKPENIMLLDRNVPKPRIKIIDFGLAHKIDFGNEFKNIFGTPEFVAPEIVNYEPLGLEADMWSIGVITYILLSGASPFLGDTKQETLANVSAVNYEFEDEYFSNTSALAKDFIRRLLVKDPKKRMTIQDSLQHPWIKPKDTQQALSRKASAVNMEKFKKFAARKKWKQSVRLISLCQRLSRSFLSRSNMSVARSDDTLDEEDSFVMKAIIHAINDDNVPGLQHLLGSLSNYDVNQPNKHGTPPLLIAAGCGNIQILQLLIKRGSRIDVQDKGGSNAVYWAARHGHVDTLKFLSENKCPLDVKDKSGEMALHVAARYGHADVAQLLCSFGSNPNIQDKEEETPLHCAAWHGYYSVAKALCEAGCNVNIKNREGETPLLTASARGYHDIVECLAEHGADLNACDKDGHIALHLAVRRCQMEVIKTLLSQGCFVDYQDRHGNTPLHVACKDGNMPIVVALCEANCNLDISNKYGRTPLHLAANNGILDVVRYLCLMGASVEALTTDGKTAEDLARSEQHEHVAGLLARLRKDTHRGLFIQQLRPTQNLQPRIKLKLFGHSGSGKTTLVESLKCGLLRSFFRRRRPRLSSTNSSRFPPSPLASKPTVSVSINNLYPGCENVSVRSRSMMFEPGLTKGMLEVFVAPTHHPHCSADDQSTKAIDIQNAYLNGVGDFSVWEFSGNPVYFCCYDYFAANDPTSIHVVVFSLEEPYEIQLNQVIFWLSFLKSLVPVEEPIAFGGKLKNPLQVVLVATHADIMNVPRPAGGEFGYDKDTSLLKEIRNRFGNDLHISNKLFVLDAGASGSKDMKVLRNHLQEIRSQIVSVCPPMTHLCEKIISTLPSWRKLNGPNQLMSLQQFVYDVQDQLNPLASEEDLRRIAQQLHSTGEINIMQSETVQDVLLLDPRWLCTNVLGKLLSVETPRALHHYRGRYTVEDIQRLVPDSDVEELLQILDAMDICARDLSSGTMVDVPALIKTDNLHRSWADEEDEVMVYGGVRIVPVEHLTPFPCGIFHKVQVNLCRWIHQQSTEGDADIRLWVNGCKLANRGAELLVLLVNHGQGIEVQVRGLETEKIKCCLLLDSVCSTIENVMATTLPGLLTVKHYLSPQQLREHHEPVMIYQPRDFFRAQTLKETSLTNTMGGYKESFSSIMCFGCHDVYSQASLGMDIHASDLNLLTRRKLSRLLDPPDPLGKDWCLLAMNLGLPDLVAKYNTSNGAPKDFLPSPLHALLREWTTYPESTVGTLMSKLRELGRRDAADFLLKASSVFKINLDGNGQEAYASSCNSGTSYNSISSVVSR

CS(=O)(=O)CCNCc1ccc(-c2ccc3ncnc(Nc4ccc(OCc5cccc(C(F)(F)F)c5)cc4)c3c2)o1
inhibition [1]: 5.63%
inhibition [2]: 0.29%
inhibition [3]: 1.78%
inhibition [4]: 3.06%
inhibition [5]: 3.74%
inhibition [6]: 5.88%
inhibition [7]: 8.3%
inhibition [8]: 0.99%
inhibition [9]: 3.78%
inhibition [10]: 0.32%
inhibition [11]: 3.96%
inhibition [12]: 1.47%
inhibition [13]: 2.54%
inhibition [14]: 3.5%
inhibition [15]: 11.4%
inhibition [16]: 2.34%
inhibition [17]: 6.48%
inhibition [18]: 0.53%
inhibition [19]: 5.47%
inhibition [20]: 0.72%

NS(=O)(=O)c1cccc(N/C=C2\C(=O)Nc3ccccc32)c1
inhibition [1]: 12.5%
inhibition [2]: 0.84%
inhibition [3]: 2.32%
inhibition [4]: 4.22%
inhibition [5]: 4.45%
inhibition [6]: 11.3%
inhibition [7]: 12.1%
inhibition [8]: 6.31%
inhibition [9]: 24.4%
inhibition [10]: 5.23%
inhibition [11]: 17%
inhibition [12]: 4.17%
inhibition [13]: 15.5%
inhibition [14]: 5.46%
inhibition [15]: 19%
inhibition [16]: 2.36%
inhibition [17]: 4.02%
inhibition [18]: 1.04%
inhibition [19]: 2.05%
inhibition [20]: 2.99%

COc1cc(Nc2ncc(-c3ccccc3)o2)cc(OC)c1
inhibition [1]: -0.73%
inhibition [2]: 1.65%
inhibition [3]: 1.7%
inhibition [4]: 2.4%
inhibition [5]: 1.2%
inhibition [6]: 3.76%
inhibition [7]: 3.61%
inhibition [8]: 1.26%
inhibition [9]: 4.72%
inhibition [10]: 3.35%
inhibition [11]: 2.48%
inhibition [12]: 1.86%
inhibition [13]: 3.56%
inhibition [14]: 4.58%
inhibition [15]: 5.97%
inhibition [16]: 3.84%
inhibition [17]: 10.8%
inhibition [18]: 1.3%
inhibition [19]: 12.4%
inhibition [20]: -1.15%

COc1cccc(-n2ncc3c(N/N=C/c4ccc(C(=O)NCCN(C)C)cc4)ncnc32)c1
inhibition [1]: 4.78%
inhibition [2]: 1.42%
inhibition [3]: 0.78%
inhibition [4]: 0.79%
inhibition [5]: 1.08%
inhibition [6]: 1.89%
inhibition [7]: 4.06%
inhibition [8]: 4.25%
inhibition [9]: 16.7%
inhibition [10]: 4.78%
inhibition [11]: 18.4%
inhibition [12]: 2.02%
inhibition [13]: 16.8%
inhibition [14]: 2.38%
inhibition [15]: 11.5%
inhibition [16]: 39.4%
inhibition [17]: 72.9%
inhibition [18]: 28.7%
inhibition [19]: 67.5%
inhibition [20]: 1.55%

CCOc1ccc2c(-c3ccnc(Nc4cc(OC)cc(C(F)(F)F)c4)n3)cnn2n1
inhibition [1]: 1.23%
inhibition [2]: -0.5%
inhibition [3]: 4.41%
inhibition [4]: 0.58%
inhibition [5]: -0.09%
inhibition [6]: 0.28%
inhibition [7]: -1.31%
inhibition [8]: -0.04%
inhibition [9]: 2.77%
inhibition [10]: -1.2%
inhibition [11]: -0.83%
inhibition [12]: -0.72%
inhibition [13]: 2.36%
inhibition [14]: 3.83%
inhibition [15]: 10.3%
inhibition [16]: 4.65%
inhibition [17]: 8.47%
inhibition [18]: 2.3%
inhibition [19]: 4.37%
inhibition [20]: 0.85%

CCN1CCC(C(=O)Nc2n[nH]c3nnc(-c4cccc(F)c4F)cc23)CC1
inhibition [1]: -1.64%
inhibition [2]: -0.76%
inhibition [3]: -0.98%
inhibition [4]: -0.95%
inhibition [5]: -0.88%
inhibition [6]: -0.17%
inhibition [7]: -1.03%
inhibition [8]: 0.92%
inhibition [9]: 2.69%
inhibition [10]: -0.37%
inhibition [11]: 1.76%
inhibition [12]: 0.44%
inhibition [13]: 2.52%
inhibition [14]: -1.02%
inhibition [15]: -1.79%
inhibition [16]: 1.56%
inhibition [17]: 3.13%
inhibition [18]: 0.51%
inhibition [19]: 1.47%
inhibition [20]: -2.48%
